Data on 19 sequences can be found in PMC11006913.

Common to all, as to experiment: PBM; 200 nM protein, PBS
Holding throughout (conditions): dsDNA, one strand shown

The target of assay [1] is HOXC9 (Homo sapiens, UniProt P31274 178-260, K195R).
In assay [2] the target is HOXC9 (Homo sapiens, UniProt P31274 178-260).
The target in assay [3] is HOXC9 (Homo sapiens, UniProt P31274 178-260, R193K).
For assay [4], the target named is PROP1 (Homo sapiens, UniProt O75360 56-141).
In assay [5] the target is PROP1 (Homo sapiens, UniProt O75360 56-141, R99H).
Sequence of PROP1 (Homo sapiens, UniProt O75360 56-141, R99H) (O75360 56-141 R99H): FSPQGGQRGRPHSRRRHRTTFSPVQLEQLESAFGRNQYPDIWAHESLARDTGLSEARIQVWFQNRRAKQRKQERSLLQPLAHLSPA
In assay [6] the target is HOXC9 (Homo sapiens, UniProt P31274 178-260, R222W).
Sequence of HOXC9 (Homo sapiens, UniProt P31274 178-260, R222W) (P31274 178-260 R222W): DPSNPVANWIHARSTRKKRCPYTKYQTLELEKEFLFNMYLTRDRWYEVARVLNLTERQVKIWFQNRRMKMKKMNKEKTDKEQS
Assay [7] deals with PROP1 (Homo sapiens, UniProt O75360 56-141, F88S).
Sequence of PROP1 (Homo sapiens, UniProt O75360 56-141, F88S) (O75360 56-141 F88S): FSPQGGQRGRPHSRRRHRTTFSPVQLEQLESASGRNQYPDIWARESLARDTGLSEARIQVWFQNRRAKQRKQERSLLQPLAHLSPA
In a further assay the target is ALX3 (Homo sapiens, UniProt O95076 139-225).
Sequence of ALX3 (O95076 139-225): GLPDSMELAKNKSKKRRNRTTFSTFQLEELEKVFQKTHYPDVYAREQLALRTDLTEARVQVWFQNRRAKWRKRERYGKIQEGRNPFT

Sequence of HOXC9 (Homo sapiens, UniProt P31274 178-260) (P31274 178-260): as the sequence (P31274 178-260 R222W) above, with W45R counted along it
Sequence of HOXC9 (Homo sapiens, UniProt P31274 178-260, R193K) (P31274 178-260 R193K): as the sequence (P31274 178-260 R222W) above, with R16K, W45R counted along it
Sequence of HOXC9 (Homo sapiens, UniProt P31274 178-260, K195R) (P31274 178-260 K195R): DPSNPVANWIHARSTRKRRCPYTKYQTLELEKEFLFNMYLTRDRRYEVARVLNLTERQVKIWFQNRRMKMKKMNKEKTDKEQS
Sequence of PROP1 (Homo sapiens, UniProt O75360 56-141) (O75360 56-141): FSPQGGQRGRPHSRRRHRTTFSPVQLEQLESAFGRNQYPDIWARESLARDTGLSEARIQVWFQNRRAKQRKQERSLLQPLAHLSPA

With CTGGACGC, the binding signal is 9.6 upbm affinity estimate (log intensity, higher = more binding, comparable within an allelic series) in the assay with HOXC9 [1]; 9.69 upbm affinity estimate (log intensity, higher = more binding, comparable within an allelic series) with HOXC9 [2]; 9.69 upbm affinity estimate (log intensity, higher = more binding, comparable within an allelic series) in the assay with HOXC9 [3]; 6.69 upbm affinity estimate (log intensity, higher = more binding, comparable within an allelic series) with PROP1 [4]; 6.62 upbm affinity estimate (log intensity, higher = more binding, comparable within an allelic series) with PROP1 [5]; 9.74 upbm affinity estimate (log intensity, higher = more binding, comparable within an allelic series) in the assay with HOXC9 [6]. Also, the binding signal with PROP1 [7] is 6.59 upbm affinity estimate (log intensity, higher = more binding, comparable within an allelic series).

For the sequence ATGAACTA, the binding signal with HOXC9 [1] was 10.9 upbm affinity estimate (log intensity, higher = more binding, comparable within an allelic series); with HOXC9 [2], 10.9 upbm affinity estimate (log intensity, higher = more binding, comparable within an allelic series); with HOXC9 [3], 10.9 upbm affinity estimate (log intensity, higher = more binding, comparable within an allelic series).

As for ATGTTAAC, the binding signal is 11.1 upbm affinity estimate (log intensity, higher = more binding, comparable within an allelic series) in the assay with HOXC9 [1]; 11.1 upbm affinity estimate (log intensity, higher = more binding, comparable within an allelic series) with HOXC9 [2]; 11.1 upbm affinity estimate (log intensity, higher = more binding, comparable within an allelic series) with HOXC9 [3].

For the sequence CCTGCACC, the binding signal was 9.28 upbm affinity estimate (log intensity, higher = more binding, comparable within an allelic series) in the assay with HOXC9 [1]; 9.29 upbm affinity estimate (log intensity, higher = more binding, comparable within an allelic series) with HOXC9 [2]; 9.3 upbm affinity estimate (log intensity, higher = more binding, comparable within an allelic series) with HOXC9 [3]; 9.7 upbm affinity estimate (log intensity, higher = more binding, comparable within an allelic series) with HOXC9 [6].

Take TGATTGCA: the binding signal with HOXC9 [1] was 11.1 upbm affinity estimate (log intensity, higher = more binding, comparable within an allelic series); with HOXC9 [2], 11 upbm affinity estimate (log intensity, higher = more binding, comparable within an allelic series); with HOXC9 [3], 11.2 upbm affinity estimate (log intensity, higher = more binding, comparable within an allelic series).

In the case of CACCATTA, the binding signal was 11.9 upbm affinity estimate (log intensity, higher = more binding, comparable within an allelic series) with HOXC9 [1]; 11.9 upbm affinity estimate (log intensity, higher = more binding, comparable within an allelic series) in the assay with HOXC9 [2]; 11.8 upbm affinity estimate (log intensity, higher = more binding, comparable within an allelic series) with HOXC9 [3]; 10.6 upbm affinity estimate (log intensity, higher = more binding, comparable within an allelic series) in the assay with HOXC9 [6].

Regarding CTATAGAA, the binding signal in the assay with HOXC9 [1] is 11.1 upbm affinity estimate (log intensity, higher = more binding, comparable within an allelic series); with HOXC9 [2], 11 upbm affinity estimate (log intensity, higher = more binding, comparable within an allelic series); with HOXC9 [3] it was 11.1 upbm affinity estimate (log intensity, higher = more binding, comparable within an allelic series).

Regarding CGGGAGCC, the binding signal with HOXC9 [1] was 9.62 upbm affinity estimate (log intensity, higher = more binding, comparable within an allelic series); with HOXC9 [2] it was 9.73 upbm affinity estimate (log intensity, higher = more binding, comparable within an allelic series); with HOXC9 [3] it was 9.62 upbm affinity estimate (log intensity, higher = more binding, comparable within an allelic series); with PROP1 [4], 6.62 upbm affinity estimate (log intensity, higher = more binding, comparable within an allelic series); in the assay with PROP1 [5] it was 6.7 upbm affinity estimate (log intensity, higher = more binding, comparable within an allelic series); with HOXC9 [6] it was 9.69 upbm affinity estimate (log intensity, higher = more binding, comparable within an allelic series). Also, in the assay with PROP1 [7], the binding signal is 6.53 upbm affinity estimate (log intensity, higher = more binding, comparable within an allelic series).

For TTATACAA, the binding signal with HOXC9 [1] was 11.1 upbm affinity estimate (log intensity, higher = more binding, comparable within an allelic series); with HOXC9 [2], 11.1 upbm affinity estimate (log intensity, higher = more binding, comparable within an allelic series); in the assay with HOXC9 [3] it was 11.2 upbm affinity estimate (log intensity, higher = more binding, comparable within an allelic series); in the assay with ALX3 it was 9.71 upbm affinity estimate (log intensity, higher = more binding, comparable within an allelic series).

ATCTTTAA: the binding signal in the assay with HOXC9 [1] was 11.4 upbm affinity estimate (log intensity, higher = more binding, comparable within an allelic series); with HOXC9 [2] it was 11.3 upbm affinity estimate (log intensity, higher = more binding, comparable within an allelic series); with HOXC9 [3] it was 11.4 upbm affinity estimate (log intensity, higher = more binding, comparable within an allelic series).

In the case of AGCCGACC, the binding signal with HOXC9 [1] is 9.56 upbm affinity estimate (log intensity, higher = more binding, comparable within an allelic series); with HOXC9 [2], 9.71 upbm affinity estimate (log intensity, higher = more binding, comparable within an allelic series); with HOXC9 [3], 9.61 upbm affinity estimate (log intensity, higher = more binding, comparable within an allelic series); with HOXC9 [6], 9.74 upbm affinity estimate (log intensity, higher = more binding, comparable within an allelic series).

On to ATAATAAC, for which the binding signal with HOXC9 [1] was 12 upbm affinity estimate (log intensity, higher = more binding, comparable within an allelic series); with HOXC9 [2], 12 upbm affinity estimate (log intensity, higher = more binding, comparable within an allelic series); with HOXC9 [3], 12 upbm affinity estimate (log intensity, higher = more binding, comparable within an allelic series); with HOXC9 [6], 10.7 upbm affinity estimate (log intensity, higher = more binding, comparable within an allelic series).

TTCATAAA: the binding signal with HOXC9 [1] is 11.7 upbm affinity estimate (log intensity, higher = more binding, comparable within an allelic series); with HOXC9 [2], 11.7 upbm affinity estimate (log intensity, higher = more binding, comparable within an allelic series); with HOXC9 [3], 11.7 upbm affinity estimate (log intensity, higher = more binding, comparable within an allelic series).

Regarding GGGCCCCC, the binding signal is 9.38 upbm affinity estimate (log intensity, higher = more binding, comparable within an allelic series) in the assay with HOXC9 [1]; 9.62 upbm affinity estimate (log intensity, higher = more binding, comparable within an allelic series) with HOXC9 [2]; 9.51 upbm affinity estimate (log intensity, higher = more binding, comparable within an allelic series) with HOXC9 [3]; 9.4 upbm affinity estimate (log intensity, higher = more binding, comparable within an allelic series) in the assay with HOXC9 [6].

Regarding ATATGAAA, the binding signal with HOXC9 [1] is 11.4 upbm affinity estimate (log intensity, higher = more binding, comparable within an allelic series); with HOXC9 [2], 11.3 upbm affinity estimate (log intensity, higher = more binding, comparable within an allelic series); with HOXC9 [3], 11.4 upbm affinity estimate (log intensity, higher = more binding, comparable within an allelic series).

As for GGGCACGA, the binding signal with HOXC9 [1] was 9.75 upbm affinity estimate (log intensity, higher = more binding, comparable within an allelic series); in the assay with HOXC9 [2] it was 9.85 upbm affinity estimate (log intensity, higher = more binding, comparable within an allelic series); with HOXC9 [3], 9.76 upbm affinity estimate (log intensity, higher = more binding, comparable within an allelic series); in the assay with HOXC9 [6] it was 9.89 upbm affinity estimate (log intensity, higher = more binding, comparable within an allelic series).

Consider AGACCAGG, for which the binding signal with HOXC9 [1] was 9.63 upbm affinity estimate (log intensity, higher = more binding, comparable within an allelic series); with HOXC9 [2] it was 9.68 upbm affinity estimate (log intensity, higher = more binding, comparable within an allelic series); with HOXC9 [3], 9.61 upbm affinity estimate (log intensity, higher = more binding, comparable within an allelic series); with HOXC9 [6] it was 9.71 upbm affinity estimate (log intensity, higher = more binding, comparable within an allelic series).

As to ACTAAATA, the binding signal is 11.6 upbm affinity estimate (log intensity, higher = more binding, comparable within an allelic series) in the assay with HOXC9 [1]; 11.5 upbm affinity estimate (log intensity, higher = more binding, comparable within an allelic series) in the assay with HOXC9 [2]; 11.6 upbm affinity estimate (log intensity, higher = more binding, comparable within an allelic series) in the assay with HOXC9 [3].

Turning to CCGTTATA, the binding signal with HOXC9 [1] was 11.3 upbm affinity estimate (log intensity, higher = more binding, comparable within an allelic series); with HOXC9 [2], 11.3 upbm affinity estimate (log intensity, higher = more binding, comparable within an allelic series); with HOXC9 [3], 11.2 upbm affinity estimate (log intensity, higher = more binding, comparable within an allelic series); with HOXC9 [6], 10.3 upbm affinity estimate (log intensity, higher = more binding, comparable within an allelic series).
